According to PubChem BioAssay AID488847 (NMMLSC, 2010):
About 1,900 (0.58%) of roughly 330,000 compounds were called active. Shown is part of a subset that was picked to be rich in actives. A number with no mark means an inactive call.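 How the source made its calls: active means inhibition of aptamer binding above 40%, roughly 3 SD of noise, on plates passing a quality check; inactive means the rest.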

What follows are compounds tested against Beta-adrenergic receptor kinase 1 (Homo sapiens) (UniProt P25098) (assay: compounds blocking aptamer binding on GRK2 – biochemical, human GRK2, bead flow cytometry, HTS, primary screen (AID 488847;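 further: median bead fluorescence of bound FAM aptamer so fluorescent compounds give negative values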)). Settings: FAM-aptamer displacement from GRK2, at 10 µM, hits give high values.
Chain of Beta-adrenergic receptor kinase 1 (Homo sapiens) (P25098 whole entry, looked up): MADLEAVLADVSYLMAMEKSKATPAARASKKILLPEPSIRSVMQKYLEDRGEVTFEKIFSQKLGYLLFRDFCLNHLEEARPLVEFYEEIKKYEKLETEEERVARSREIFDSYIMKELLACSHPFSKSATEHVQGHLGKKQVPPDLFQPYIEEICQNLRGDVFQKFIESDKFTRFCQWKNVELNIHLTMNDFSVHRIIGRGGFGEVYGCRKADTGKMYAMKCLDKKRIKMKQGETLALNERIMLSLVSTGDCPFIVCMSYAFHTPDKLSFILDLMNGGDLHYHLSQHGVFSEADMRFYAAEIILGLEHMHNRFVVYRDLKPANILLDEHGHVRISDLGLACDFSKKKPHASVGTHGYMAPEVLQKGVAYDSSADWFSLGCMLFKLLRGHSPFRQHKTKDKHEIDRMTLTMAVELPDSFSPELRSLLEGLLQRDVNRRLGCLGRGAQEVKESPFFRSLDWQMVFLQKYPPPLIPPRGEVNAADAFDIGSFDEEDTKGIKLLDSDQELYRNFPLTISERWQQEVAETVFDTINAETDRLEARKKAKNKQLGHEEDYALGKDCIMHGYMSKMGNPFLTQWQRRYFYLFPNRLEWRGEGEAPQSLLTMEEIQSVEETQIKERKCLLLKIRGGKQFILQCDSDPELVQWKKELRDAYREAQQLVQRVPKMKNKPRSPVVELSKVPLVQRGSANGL
`O=C(C1CCC1)N1CCN(S(=O)(=O)c2ccc([N+](=O)[O-])cc2)CC1` was tested, and the inhibition of aptamer binding was 1%.
`CN(CCc1ccccn1)S(=O)(=O)c1ccc2c3c(cccc13)C(=O)N2` was tested, and the inhibition of aptamer binding was 0%.
For `O=C(CSc1ccccc1)Nc1cccc(S(=O)(=O)N2CCOCC2)c1`, the inhibition of aptamer binding was 2%.
Work on `O=C1CSC(=O)N1CCOCCN1C(=O)CSC1=O` yielded an inhibition of aptamer binding of 3%.
`Cc1nn2cc(-c3ccc(Cl)cc3)cnc2c1Br` was tested, and the inhibition of aptamer binding was 4%.
`CC1CCN(CC(O)COc2ccc(C(=O)c3ccccc3)cc2)CC1` (centres undefined) was tested, and the inhibition of aptamer binding was 0%.
In the case of `C[C@@H](O)c1nc2ccccc2n1N`, the inhibition of aptamer binding is reported as 0%.
`Cc1cc(/C=C2/SC(=O)N(CC(=O)OC(C)C)C2=O)c(C)n1C` showed an inhibition of aptamer binding of 2%.
Work on `C/C(=N\Nc1nc(Nc2ccccc2)nc(N2CCOCC2)n1)c1cccs1` yielded an inhibition of aptamer binding of 0%.
For `O=C(NC1CC1)C1=C[C@H](c2coc3ccccc3c2=O)C[C@H](OCCCCO)O1`, the inhibition of aptamer binding was 2%.
For `CC(=O)N1CC[n+]2c(-c3ccc([N+](=O)[O-])cc3)csc21`, the inhibition of aptamer binding was 92% (active).
For `Cc1ccc(-c2nc(CS(=O)CC(=O)NC3CCCC3)c(C)o2)cc1` (centres undefined), the inhibition of aptamer binding was 0%.
For `Cc1cccc(N(C(=O)c2sc(C)nc2C)C(C(=O)NCC2CCCO2)c2ccccc2)c1` (centres undefined), the inhibition of aptamer binding was 1%.
In the case of `Cc1csc(=O)n1CC(=O)OCC(=O)N(CC(C)C)c1c(N)n(Cc2ccccc2)c(=O)[nH]c1=O`, the inhibition of aptamer binding is reported as 98% (active).
`CCOC(=O)c1cc2c(ccn2C)n1CC(=O)N1CCC(C)CC1` showed an inhibition of aptamer binding of 1%.
`CN(CC(=O)N1CCN(c2ccccc2)CC1)S(=O)(=O)c1cccs1` gave an inhibition of aptamer binding of 0%.
`CCOC(=O)C1CCN(C(c2cc3cc(C)cc(C)c3[nH]c2=O)c2nnnn2C2CCCCC2)CC1` (centres undefined) gave an inhibition of aptamer binding of 0%.
`COc1cc(OC)cc(C(=O)OCC(=O)Nc2sccc2C(N)=O)c1` gave an inhibition of aptamer binding of 0%.
With `Cc1ccc(NC(=O)COc2ccc(/C=C3/NC(=O)NC3=O)cc2)cc1` the inhibition of aptamer binding was 0%.
In the case of `CCc1ccc2oc(=O)cc(CN3CCCCC3C)c2c1` (centres undefined), the inhibition of aptamer binding is reported as 0%.
`CC(C)(C)Nc1nc(-c2ccccn2)nc2ccccc12` showed an inhibition of aptamer binding of 0%.
For `C/C(=N\NC(=S)NCc1ccccc1)C1CCCCC1`, the inhibition of aptamer binding was 1%.
`CC1CCN(CC(=O)Nc2nccs2)CC1` showed an inhibition of aptamer binding of 1%.
In the case of `O=C(O)/C(=C/c1cccnc1)NC(=O)c1ccccc1`, the inhibition of aptamer binding is reported as 53% (active).
With `COc1ccc(Nc2cc(Sc3ccc(OC)cc3)ncn2)cc1` the inhibition of aptamer binding was 46% (active).
In the case of `CCOC(=O)C(C)n1cnc2scc(-c3ccc(C)c(C)c3)c2c1=O` (centres undefined), the inhibition of aptamer binding is reported as 64% (active).
Work on `COCCn1c(SCC(=O)c2[nH]c(C)c(C(C)=O)c2C)nc2ccccc2c1=O` yielded an inhibition of aptamer binding of 0%.
For `O=C1CCCC2=C1C(c1cccs1)CC(=O)N2c1ccc(F)cc1` (centres undefined), the inhibition of aptamer binding was 0%.
With `CC(OC(=O)/C=C/c1ccccc1)C(=O)NC1CCCCC1C` (centres undefined) the inhibition of aptamer binding was 0%.
In the case of `Cc1cc2cc(CNC(=O)c3cccs3)ccc2[nH]1`, the inhibition of aptamer binding is reported as 44% (active).
With `C/C=C\C=C\C(=O)N1CC2(CC(c3cccc(NC(=O)/C(C)=C\C)c3)=NO2)C[C@H]1C(N)=O` (some centres undefined) the inhibition of aptamer binding was 1%.
For `Cc1cccc(OCC(O)CN2CCN(S(=O)(=O)c3ccc(C)cc3C)CC2)c1` (centres undefined), the inhibition of aptamer binding was 1%.
With `Cc1nc(Nc2ccccc2F)c2nnn(Cc3ccccc3Cl)c2n1` the inhibition of aptamer binding was 47% (active).
In the case of `COCCn1c(N)c(NCc2ccccc2)c(=O)[nH]c1=O`, the inhibition of aptamer binding is reported as 47% (active).
In the case of `CC(=O)c1c(C)[nH]c(C(=O)N2CCN(S(=O)(=O)c3ccc(F)c(F)c3)CC2)c1C`, the inhibition of aptamer binding is reported as 1%.
Work on `OC(COc1ccc(Br)cc1)CN1CCCC1` (centres undefined) yielded an inhibition of aptamer binding of 0%.
With `CC(=O)Oc1ccccc1C(=O)Nc1ncc([N+](=O)[O-])s1` the inhibition of aptamer binding was 5%.
With `CSc1ccc(/C=C2\NC(=O)NC2=O)cc1` the inhibition of aptamer binding was 46% (active).
`O=S(=O)(Nc1cccc(-c2ccc(N3CCOCC3)nn2)c1)c1ccc(Cl)c(Cl)c1` showed an inhibition of aptamer binding of 0%.
For `CN(CCC#N)c1ncnc2scc(-c3ccccc3)c12`, the inhibition of aptamer binding was 3%.
`CC(=O)N1CCc2cc(Br)cc(S(=O)(=O)CCC(=O)Nc3c(C)n(C)n(-c4ccccc4)c3=O)c21` was tested, and the inhibition of aptamer binding was 0%.
Compound `Cc1ccc(/C=C2/SC(=S)N(CCC(=O)NCCCN3CCOCC3)C2=O)cc1` has an inhibition of aptamer binding of 5%.
`CC1(c2cccc([N+](=O)[O-])c2)CC(C)(C)N(C(=O)c2ccccc2)c2ccccc21` (centres undefined) showed an inhibition of aptamer binding of 0%.
`O=S(=O)(c1ccc(NC(=S)NN=C(C2CC2)C2CC2)cc1)N1CCOCC1` gave an inhibition of aptamer binding of 1%.
`C=CC[C@@H](CC(=O)N[C@H](CO)Cc1ccccc1)C(=O)N[C@H](C)COC(=O)[C@@H](CC=C)Cc1ccc(F)cc1` gave an inhibition of aptamer binding of 26%.
Compound `CC(C)(C)NC(=O)/C(=C/c1cccnc1)NC(=O)c1ccco1` has an inhibition of aptamer binding of 4%.
For `Cc1nn(CC(=O)NCc2ccccn2)c(C)c1[N+](=O)[O-]`, the inhibition of aptamer binding was 1%.
`Cc1nnc(NC(=O)CCC(=O)N2CCC(C)CC2)s1` showed an inhibition of aptamer binding of 2%.
With `CCCc1nc2ccccc2c(=O)n1NC(=O)c1c(O)c2ccccc2[nH]c1=O` the inhibition of aptamer binding was 92% (active).
Work on `C/C=C(/C)C(=O)Nc1cccc(C2=NOC3(C2)C[C@@H](C(N)=O)N(C(=O)C2(C)CC2)C3)c1` (some centres undefined) yielded an inhibition of aptamer binding of 1%.
`C/C(=N\N=C(N)N)c1ccc(Cl)cc1` was tested, and the inhibition of aptamer binding was 0%.
Work on `COc1ccc(C2c3ccc(O)cc3Oc3ncn(CCCO)c(=N)c32)cc1OC` (centres undefined) yielded an inhibition of aptamer binding of 0%.
In the case of `CC(C)CC(=O)Nc1ccc(Cc2ccncc2)cc1`, the inhibition of aptamer binding is reported as 0%.
In the case of `CCOC(=O)c1cc2c(n(-c3ccc(C)cc3)c1=O)CCCC2=O`, the inhibition of aptamer binding is reported as 0%.
Work on `CN(CC(=O)O)C(=O)c1ccccc1` yielded an inhibition of aptamer binding of 1%.
`Cc1ccccc1-c1nnn(CC(=O)c2ccc(S(=O)(=O)N3CCCC3)cc2)n1` was tested, and the inhibition of aptamer binding was 47% (active).
Work on `CCn1c(CNC(=O)c2ccccc2)nnc1SCC(=O)N1CCN(c2ccccc2)CC1` yielded an inhibition of aptamer binding of 0%.
`O=C(NNC(=S)NC1CC2CCC1C2)c1ccc(Cl)cc1` (centres undefined) was tested, and the inhibition of aptamer binding was 2%.
With `CC1CCCCC1NC(=O)c1cc(=O)[nH]c2ccccc12` (centres undefined) the inhibition of aptamer binding was 0%.
